The supplement of paper PMC12067093, “Discovery and optimisation of a covalent ligand for TRIM25 and its application to targeted protein ubiquitination” (Chemical Science, 2025)
About 21,000 targets were measured; listed, in parts, are those with the largest changes and a random draw of the rest.

compound: CC1Cc2ccccc2N1C(=O)C1CCCN(C1)C(=O)CCl (mixture of isomers) [TRIM25 ligand 11 (diastereomer mixture)]; assay: probe-labelled cysteine peptide fold change vs DMSO (competition) (log2 fold change); higher = less target engagement (more negative = stronger competition); conditions: 10 µM; THP-1; incubation time: 4 h
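Note: competitive chemoproteomic profiling in live THP-1 cells with an iodoacetamide desthiobiotin (IA-DTB) probe, comparing probe-labelled peptide intensities in compound-treated cells against DMSO-treated controls.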

Chain of UniProt P53597 (P53597 whole entry, looked up): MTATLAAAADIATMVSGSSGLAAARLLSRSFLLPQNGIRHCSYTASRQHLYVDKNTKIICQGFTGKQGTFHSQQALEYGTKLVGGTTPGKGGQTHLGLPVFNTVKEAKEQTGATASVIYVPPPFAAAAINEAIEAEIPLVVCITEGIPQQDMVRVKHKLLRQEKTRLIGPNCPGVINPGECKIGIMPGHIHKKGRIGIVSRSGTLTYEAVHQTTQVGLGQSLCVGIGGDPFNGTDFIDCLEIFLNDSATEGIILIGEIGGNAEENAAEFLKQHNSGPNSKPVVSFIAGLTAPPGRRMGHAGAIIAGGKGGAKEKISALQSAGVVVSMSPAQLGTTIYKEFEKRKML
Chain of UniProt Q6P1X5 (Q6P1X5 whole entry, looked up): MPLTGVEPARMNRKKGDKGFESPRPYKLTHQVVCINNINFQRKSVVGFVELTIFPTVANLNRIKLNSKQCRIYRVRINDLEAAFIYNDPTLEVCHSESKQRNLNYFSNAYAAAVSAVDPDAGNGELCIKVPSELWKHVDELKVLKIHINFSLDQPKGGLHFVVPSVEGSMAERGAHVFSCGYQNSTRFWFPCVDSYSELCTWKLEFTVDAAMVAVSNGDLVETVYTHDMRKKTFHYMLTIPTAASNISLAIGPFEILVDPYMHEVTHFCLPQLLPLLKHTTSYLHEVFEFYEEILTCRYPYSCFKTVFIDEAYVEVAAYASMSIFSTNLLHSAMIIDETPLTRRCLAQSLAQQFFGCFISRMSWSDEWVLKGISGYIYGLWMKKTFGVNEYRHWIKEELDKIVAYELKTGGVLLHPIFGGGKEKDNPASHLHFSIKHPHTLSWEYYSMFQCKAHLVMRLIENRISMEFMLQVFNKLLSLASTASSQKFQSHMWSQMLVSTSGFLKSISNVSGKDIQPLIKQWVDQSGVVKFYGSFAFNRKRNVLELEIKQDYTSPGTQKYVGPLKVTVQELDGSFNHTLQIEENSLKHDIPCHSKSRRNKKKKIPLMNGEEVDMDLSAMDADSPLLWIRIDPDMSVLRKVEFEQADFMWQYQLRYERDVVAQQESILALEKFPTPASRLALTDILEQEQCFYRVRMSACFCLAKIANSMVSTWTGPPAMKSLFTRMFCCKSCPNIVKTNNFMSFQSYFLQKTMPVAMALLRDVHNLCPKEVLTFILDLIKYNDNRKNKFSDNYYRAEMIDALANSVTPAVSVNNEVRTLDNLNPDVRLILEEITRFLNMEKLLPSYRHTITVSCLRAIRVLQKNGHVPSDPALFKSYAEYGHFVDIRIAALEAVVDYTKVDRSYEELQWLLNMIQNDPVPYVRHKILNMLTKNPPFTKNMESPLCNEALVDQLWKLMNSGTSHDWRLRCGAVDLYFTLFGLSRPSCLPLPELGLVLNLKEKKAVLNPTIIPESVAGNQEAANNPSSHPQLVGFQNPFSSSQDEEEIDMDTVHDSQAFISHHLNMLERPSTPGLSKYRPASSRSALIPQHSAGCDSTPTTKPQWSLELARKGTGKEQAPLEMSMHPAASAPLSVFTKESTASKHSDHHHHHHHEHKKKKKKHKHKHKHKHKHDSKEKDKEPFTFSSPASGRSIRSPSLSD
Chain of UniProt Q86TJ2 (Q86TJ2 whole entry, looked up): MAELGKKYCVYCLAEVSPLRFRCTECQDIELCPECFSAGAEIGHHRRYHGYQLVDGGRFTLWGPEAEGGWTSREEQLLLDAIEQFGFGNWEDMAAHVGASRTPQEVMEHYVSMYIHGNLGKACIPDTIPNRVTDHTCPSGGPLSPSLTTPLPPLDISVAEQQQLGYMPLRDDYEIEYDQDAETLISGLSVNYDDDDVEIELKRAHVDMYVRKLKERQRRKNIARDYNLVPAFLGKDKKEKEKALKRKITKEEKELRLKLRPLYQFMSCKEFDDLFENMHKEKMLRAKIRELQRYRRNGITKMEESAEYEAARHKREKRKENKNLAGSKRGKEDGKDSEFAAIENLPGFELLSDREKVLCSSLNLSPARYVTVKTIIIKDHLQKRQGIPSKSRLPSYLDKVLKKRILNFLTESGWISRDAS
Chain of UniProt Q8TE77 (Q8TE77 whole entry, looked up): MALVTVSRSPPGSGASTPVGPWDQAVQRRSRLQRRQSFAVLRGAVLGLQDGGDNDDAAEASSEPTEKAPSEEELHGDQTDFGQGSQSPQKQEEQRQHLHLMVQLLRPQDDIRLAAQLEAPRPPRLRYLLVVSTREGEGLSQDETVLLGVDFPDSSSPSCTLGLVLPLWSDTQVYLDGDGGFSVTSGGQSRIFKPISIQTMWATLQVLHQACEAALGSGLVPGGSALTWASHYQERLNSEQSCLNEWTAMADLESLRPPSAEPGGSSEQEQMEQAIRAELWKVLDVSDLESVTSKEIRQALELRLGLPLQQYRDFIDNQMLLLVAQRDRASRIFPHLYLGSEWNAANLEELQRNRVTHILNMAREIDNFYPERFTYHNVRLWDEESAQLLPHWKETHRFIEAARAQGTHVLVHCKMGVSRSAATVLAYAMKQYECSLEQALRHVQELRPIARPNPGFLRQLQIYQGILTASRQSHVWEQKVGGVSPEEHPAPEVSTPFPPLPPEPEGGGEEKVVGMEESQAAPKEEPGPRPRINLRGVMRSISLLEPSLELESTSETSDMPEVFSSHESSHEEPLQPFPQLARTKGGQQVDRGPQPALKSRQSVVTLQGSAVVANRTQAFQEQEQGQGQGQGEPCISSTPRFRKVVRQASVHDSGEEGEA
Chain of UniProt A2RTX5 (A2RTX5 whole entry, looked up): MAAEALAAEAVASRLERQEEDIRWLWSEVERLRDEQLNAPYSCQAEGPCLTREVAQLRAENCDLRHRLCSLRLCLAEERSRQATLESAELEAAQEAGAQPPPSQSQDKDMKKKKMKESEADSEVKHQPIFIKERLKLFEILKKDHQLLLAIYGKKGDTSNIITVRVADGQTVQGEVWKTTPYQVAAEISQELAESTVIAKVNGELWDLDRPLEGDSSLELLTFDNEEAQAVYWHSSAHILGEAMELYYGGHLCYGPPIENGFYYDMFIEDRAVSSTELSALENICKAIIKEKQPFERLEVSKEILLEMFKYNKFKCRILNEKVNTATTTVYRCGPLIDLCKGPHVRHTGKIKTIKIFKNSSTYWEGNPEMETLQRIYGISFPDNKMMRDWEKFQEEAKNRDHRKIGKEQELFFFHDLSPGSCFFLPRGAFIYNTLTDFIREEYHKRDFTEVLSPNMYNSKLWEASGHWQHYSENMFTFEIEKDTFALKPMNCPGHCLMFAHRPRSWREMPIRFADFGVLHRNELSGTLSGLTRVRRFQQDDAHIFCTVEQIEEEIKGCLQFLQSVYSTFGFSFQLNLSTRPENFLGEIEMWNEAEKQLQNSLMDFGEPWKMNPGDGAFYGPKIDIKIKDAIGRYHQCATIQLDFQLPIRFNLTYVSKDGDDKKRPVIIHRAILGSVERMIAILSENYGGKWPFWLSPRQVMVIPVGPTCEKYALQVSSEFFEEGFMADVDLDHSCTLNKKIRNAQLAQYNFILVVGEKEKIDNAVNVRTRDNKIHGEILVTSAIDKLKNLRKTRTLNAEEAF
Chain of UniProt Q15654 (Q15654 whole entry, looked up): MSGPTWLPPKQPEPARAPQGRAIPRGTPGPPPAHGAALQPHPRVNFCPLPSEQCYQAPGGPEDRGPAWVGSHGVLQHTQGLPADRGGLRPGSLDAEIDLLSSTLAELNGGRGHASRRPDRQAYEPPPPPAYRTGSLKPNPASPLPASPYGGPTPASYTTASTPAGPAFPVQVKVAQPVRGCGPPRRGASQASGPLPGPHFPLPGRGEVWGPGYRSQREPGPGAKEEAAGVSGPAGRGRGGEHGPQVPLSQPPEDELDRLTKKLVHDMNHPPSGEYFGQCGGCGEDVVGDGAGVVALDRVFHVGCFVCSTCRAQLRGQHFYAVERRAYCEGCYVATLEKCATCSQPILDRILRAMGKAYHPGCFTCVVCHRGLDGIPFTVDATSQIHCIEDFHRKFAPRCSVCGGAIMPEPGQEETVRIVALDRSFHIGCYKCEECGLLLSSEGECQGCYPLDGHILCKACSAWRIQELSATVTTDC
Chain of UniProt Q9UGI8 (Q9UGI8 whole entry, looked up): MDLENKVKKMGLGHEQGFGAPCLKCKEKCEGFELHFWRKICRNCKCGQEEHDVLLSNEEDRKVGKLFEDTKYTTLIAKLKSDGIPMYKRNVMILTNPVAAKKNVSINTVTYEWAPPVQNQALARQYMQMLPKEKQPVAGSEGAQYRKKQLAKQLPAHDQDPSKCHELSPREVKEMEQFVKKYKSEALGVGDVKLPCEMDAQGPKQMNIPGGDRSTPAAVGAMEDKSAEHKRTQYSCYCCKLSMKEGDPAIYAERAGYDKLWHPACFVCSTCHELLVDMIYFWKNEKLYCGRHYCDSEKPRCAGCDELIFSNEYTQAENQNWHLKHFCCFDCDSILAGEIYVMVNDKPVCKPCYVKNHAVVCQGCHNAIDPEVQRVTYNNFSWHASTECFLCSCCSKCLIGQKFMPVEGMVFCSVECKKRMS
Chain of UniProt Q969E4 (Q969E4 whole entry): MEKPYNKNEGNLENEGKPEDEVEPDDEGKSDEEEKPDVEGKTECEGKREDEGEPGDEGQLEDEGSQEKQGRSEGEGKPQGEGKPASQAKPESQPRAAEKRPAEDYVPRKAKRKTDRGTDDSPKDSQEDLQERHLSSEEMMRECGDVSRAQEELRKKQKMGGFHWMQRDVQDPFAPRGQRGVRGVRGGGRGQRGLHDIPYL
Chain of UniProt P50502 (P50502 whole entry): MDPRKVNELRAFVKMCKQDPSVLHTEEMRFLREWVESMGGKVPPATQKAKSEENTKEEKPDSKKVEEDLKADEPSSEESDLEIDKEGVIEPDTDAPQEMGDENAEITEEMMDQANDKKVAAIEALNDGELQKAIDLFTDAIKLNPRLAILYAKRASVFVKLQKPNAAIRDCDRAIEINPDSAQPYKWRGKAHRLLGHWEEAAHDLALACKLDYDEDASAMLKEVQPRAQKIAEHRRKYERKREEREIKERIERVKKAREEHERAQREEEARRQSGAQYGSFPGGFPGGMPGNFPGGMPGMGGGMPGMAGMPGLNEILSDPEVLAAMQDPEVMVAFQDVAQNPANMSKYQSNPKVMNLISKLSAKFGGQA

Target	probe-labelled cysteine peptide fold change
SUCLG1_P53597_172_LIGPNCPGVINPGECK (UniProt P53597)	-0.0627
TDRD7_Q8NHU6_284_EDLNQGILQQFEHWPHICTVEK (UniProt Q8NHU6)	0.0148
TOP2B_Q02880-2_7_SGGCGAGAGVGGGNGALTWVNNAAK (UniProt Q02880)	-0.0783
SSH3_Q8TE77_634_TQAFQEQEQGQGQGQGEPCISSTPR (UniProt Q8TE77)	-0.0571
THBS1_P07996_754_IPDDRDNCPFHYNPAQYDYDRDDVGDR (UniProt P07996)	0.813
TMEM94_Q12767_381_CIWGHFLR (UniProt Q12767)	-0.00858
TGFBRAP1_Q8WUH2_32_VNIECVECCGR (UniProt Q8WUH2)	-0.0319
TET3_O43151_1381_GKPWSPCK (UniProt O43151)	-0.294
TBCD_Q9BTW9_457_GACSVGTNVR (UniProt Q9BTW9)	0.145
TCEAL3_Q969E4_44_TECEGKREDEGEPGDEGQLEDEGSQEK (UniProt Q969E4)	-0.32
SUPT16H_Q9Y5B9_574_INFYCPGSALGR (UniProt Q9Y5B9)	0.121
TIAL1_Q01085_205+209_NCTVYCGGIASGLTDQLMR (UniProt Q01085)	0.161
TLE1_Q04724_47_IKEEFQFLQAQYHSLKLECEK<|>TLE2_Q04725_46_IKEEFQFLQAQYHSLKLECEK (UniProt Q04725+Q04724)	-0.573
THOC2_Q8NI27_743_DALLDHDLALPLCLLMAQQR (UniProt Q8NI27)	0.0629
TADA2B_Q86TJ2_32+35_CTECQDIELCPECFSAGAEIGHHR (UniProt Q86TJ2)	0.502

same assay, conditions: 50 µM; THP-1; incubation time: 4 h

Target	probe-labelled cysteine peptide fold change
ST13_P50502_209_LLGHWEEAAHDLALACKLDYDEDASAMLK (UniProt P50502)	-0.574
TRIP6_Q15654_362+365+368_AYHPGCFTCVVCHR (UniProt Q15654)	0.0784
TAF2_Q6P1X5_357_CLAQSLAQQFFGCFISR (UniProt Q6P1X5)	-0.862
TARSL2_A2RTX5_546_FQQDDAHIFCTVEQIEEEIK (UniProt A2RTX5)	0.235
TANC1_Q9C0D5_800_MDALSCFLIK (UniProt Q9C0D5)	0.0229
TES_Q9UGI8_22_MGLGHEQGFGAPCLK (UniProt Q9UGI8)	-0.176
STK11IP_Q8N1F8_918_NCVSATEEEVTPQHR (UniProt Q8N1F8)	0.108
